Assay outcomes (PubChem)
ELG1 repair inh: blocks ELG1-dependent DNA repair in HEK293T cells | HEK293T ELG1-luciferase reporter, luminescence, 16 h; DNA damage induced by 5-fluorouridine | Potency, µM (highest dose often 46.1 µM), for the others: at the top dose activity change, negative = inhibition, usual class: inhibitors | 2.3% of 330,000 active | AID 504467; also: potency is read from the fitted curve at half-maximal effect; nearly all actives have a fitted effect of over 55% in size
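Cells (2,000 per well) received 5-fluorouridine plus test compound or DMSO and were incubated 16 hr at 37 °C, 5% CO2. Luciferase activity was read by luminescence 30 min after ONE-Glo addition; signal suppression marked inhibition of damage-induced ELG1 function.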
IL1B secr inh: inflammasome signaling inhibition, IL-1 beta readout | THP-1 LPS/ATP IL-1B secretion, AlphaLISA, 16 h; active compounds read low | activity change, % at 57.5 µM | 4.7% of 360,000 active; in the data active = activity change below about -50%; inconclusive = mostly about -30% to -49%
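Secreted IL-1B measured by AlphaLISA bead assay after 16 h compound exposure of THP-1 cells; compounds (final up to 57.5 uM) added 1 h before LPS (250 ng/mL) and ATP (1.25 mM) stimulation; lower signal means less secretion.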
TDP1 cell CPT: growth inhibition of DT40 Tdp1-/-;hTDP1 cells with camptothecin (screen for TDP1 inhibitors); AID 686979; Potency, µM (top dose mostly 46.2 µM), without a hit: at the top dose activity change, negative = growth inhibition, most hits filed as inhibitors; chicken DT40 Tdp1-/-;hTDP1 cells + 20 nM CPT, ATP luminescence, 48 h; 12% of 420,000 active; also: potency is read from the fitted curve at half-maximal effect; nearly all actives have a fitted effect of over 55% in size
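Chicken DT40 Tdp1-/- cells stably complemented with human TDP1 were seeded at 400 cells/well in medium containing 20 nM camptothecin, exposed to pin-transferred compounds, and grown at 37 °C for at least 48 hr. Viability was read as ATP luminescence.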
TDP1 inh: TDP1 (human) enzyme inhibition; Q9NUW8; recombinant TDP1, AlphaScreen DNA substrate cleavage; Potency, µM (titrated, usually from 130 µM), inactives show top-dose activity change, negative = inhibition, usual class: inhibitors; 0.28% of 350,000 active; AID 485290; also: potency is read from the fitted curve at half-maximal effect; nearly all actives have a fitted effect of over 40% in size
Target sequence (Q9NUW8 whole entry, looked up): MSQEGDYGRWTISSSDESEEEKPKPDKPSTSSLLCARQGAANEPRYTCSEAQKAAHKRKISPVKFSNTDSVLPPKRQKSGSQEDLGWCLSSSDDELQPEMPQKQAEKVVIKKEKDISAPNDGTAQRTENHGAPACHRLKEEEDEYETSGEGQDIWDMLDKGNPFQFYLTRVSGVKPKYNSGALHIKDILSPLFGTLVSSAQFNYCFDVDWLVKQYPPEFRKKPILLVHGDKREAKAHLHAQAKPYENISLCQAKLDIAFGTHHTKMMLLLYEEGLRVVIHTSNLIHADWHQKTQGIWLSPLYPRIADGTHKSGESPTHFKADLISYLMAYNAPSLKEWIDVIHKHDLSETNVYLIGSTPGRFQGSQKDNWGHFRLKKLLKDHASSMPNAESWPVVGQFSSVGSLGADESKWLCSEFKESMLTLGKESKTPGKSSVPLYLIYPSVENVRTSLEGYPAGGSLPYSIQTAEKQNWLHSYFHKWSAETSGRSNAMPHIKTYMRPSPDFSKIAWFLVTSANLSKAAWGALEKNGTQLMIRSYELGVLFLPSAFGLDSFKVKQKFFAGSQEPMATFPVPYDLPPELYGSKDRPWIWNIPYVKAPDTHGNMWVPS
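Recombinant human Tdp1 (E. coli-expressed, 1 nM final) preincubated with compounds 15 min at room temperature, then 5'-biotin/3'-phosphotyrosine-FITC DNA substrate (15 nM final) added for 5 min. AlphaScreen beads (10 ug/ml final) added 10 min; cleavage lowers signal.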
TDP1 cell noCPT: qHTS for Inhibitors of human tyrosyl-DNA phosphodiesterase 1 (TDP1): qHTS in cells in absence of CPT | DT40 Tdp1-/- hTDP1 cells, no CPT, ATP luminescence, 48 h | Potency, µM (doses to about 46.2 µM), inactives show at the highest dose activity change, negative = growth inhibition, actives largely listed as inhibitors | 15% of 420,000 active | AID 686978, 2013; also: potency is read from the fitted curve at half-maximal effect; nearly all actives have a fitted effect of over 55% in size
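Chicken DT40 Tdp1-/- cells stably complemented with human TDP1 were seeded at 400 cells/well with DMSO in place of 20 nM camptothecin. After compound pinning, cells grew at least 48 hr at 37 °C; viability read by CellTiter-Glo luminescence.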
Giardia killer: Giardia lamblia killing; Giardia lamblia trophozoite viability; activity change, % at 7.66 µM, hits read low; 0.15% of 340,000 active; AID 540267; in the data active = activity change below about -80%; inconclusive = between about -30% and that limit;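 also: parasites exposed to compound for two days anaerobically before the ATP read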
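Viability, read as ATP luminescence: trophozoites at 100 cells/well, compound added, 48 hrs anaerobic at 37 deg C, then 15-30 min room-temperature development before reading.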
* marks the source's active call; other numbers are inactive results; u = inconclusive; x = no result shown; [ ] = dose if it differs, or a comment. An excerpt weighted towards active compounds, which were near 19% of everything screened. Unless noted, calls follow the shape of the dose curve; as a rule, active = well fitted curve in the direction sought with a large enough effect; inconclusive = small, poorly fitted or top-dose-only effect, or another doubt; inactive = no such curve, though single readings can be large; an effect the other way counts as inactive or inconclusive. % is scaled to controls: 0 for no effect and ±100 for the full control effect.

SMILES | ELG1 repair inh | IL1B secr inh | TDP1 cell CPT | TDP1 inh | TDP1 cell noCPT | Giardia killer
C[C@H]1Cc2c(-c3ccccc3)nc3c(c2CO1)CN(C(=O)NCc1ccco1)CC3 | x | x | x | 18%[12.3 µM] | x | x
CS(=O)(=O)c1ccc(C(=O)OCC(=O)Nc2cccnc2Cl)cc1[N+](=O)[O-] | u | -96* | 6.5µM* | 0% | 8.2µM* | -9
Cc1ccc(N(CC(=O)NCCSCc2ccco2)S(=O)(=O)c2ccc(F)cc2)cc1 | 10% | -23 | 26µM* | 5% | 23µM* | 9
CCOc1ccc(CC(=O)NCCS(=O)(=O)N2CCN(c3ccc(OC)cc3)CC2)cc1 | x | x | -25% | -1% | -30% | x
Cn1c(=O)c2cc(NC(=O)OCCF)ccc2n1Cc1cccc(C(F)(F)F)c1 | x | -14 | 23µM* | x | 23µM* | x
CC(C)(C)c1ccc(OCC(=O)N2CCN(c3ncccn3)CC2)cc1 | 5% | -1 | -21% | 3% | 1% | -5
O=C(COc1ccc2c(c1)oc(=O)c1ccccc12)NCCCN1CCOCC1 | u | u | 0% | -4% | -6% | -11
Cc1ccc(Cn2c(C)c(CNC(C)c3ccccc3)c(C(=O)O)c2C)cc1 (centres undefined) | x | x | u | 0% | 26µM* | x
Nc1sc(Cc2ccccc2)cc1C(=O)NC1CCCCC1 | x | -18 | u | x | 15µM* | x
CCCCn1c(N)c(N(CC(C)C)C(=O)C2CC(=O)N(Cc3ccco3)C2)c(=O)[nH]c1=O (centres undefined) | 18% | -6 | -10% | 0% | 6% | 5
Cc1ccccc1/C=N/Nc1nc2ccccc2[nH]1 | u | -68* | u | 9% | u | 6
CNc1cncc(-c2cccc(OC)c2F)n1 | x | -6 | -2% | x | -26% | x
CC(=O)Nc1ccc(S(=O)(=O)Nc2ccc3c(c2)OCCO3)cc1Cl | u | 17 | u | -1% | 7.3µM* | 10
CCCCn1c(SCC(=O)Nc2nnc(C)s2)nnc1-c1ccncc1 | -20% | 7 | 3% | -6% | 17% | -8
CCOc1ccc(C(=O)C(C)OC(=O)C2CCN(c3ccc(C(F)(F)F)cn3)CC2)cc1 (centres undefined) | -17% | 25 | 16µM* | -12%[0.505 µM] | 23µM* | 14
CCCCCCSc1ccc([C@@H]2[C@@H]3C(=O)N(CC)C(=O)[C@@H]3[C@]3(C(=O)OC)CCCCN23)cc1 | -6% | -17 | 18µM* | -4% | 21µM* | -22
O=C1[C@@H](Oc2ccccc2)[C@@H](c2cnc3ccccc3c2)N1c1ccccc1 | 16µM* | -5 | 21µM* | x | 15µM* | 8
COc1ccc(C)c2sc(=NC(=O)c3cccc(N4C(=O)CCC4=O)c3)n(C)c12 | u | 46 | -12% | 4% | 3% | 24
Cc1cccc(C)c1NC(=O)C(c1ccccc1F)n1c(=O)c(-c2ccco2)nc2ccccc21 (centres undefined) | x | -11 | u | x | 21µM* | x
CCOC(=O)c1sc(NC(=O)c2ccc3nc[nH]c3c2)nc1C | u | -9 | u | x | 8.2µM* | u
Cc1cccc(-n2ncc3c2CCCC3NC(=O)Cc2c(C)noc2C)c1C (centres undefined) | u | 13 | u | 0% | u | 4
CN(C)CCNC(=O)c1ccc(Cn2c(=O)c3cccn3c3cccnc32)cc1 | x | x | u | -3% | u | x
CCCCS(=O)(=O)c1oc(-c2ccc(F)cc2)nc1S(=O)(=O)c1ccc(C)cc1 | x | x | 1µM* | 6% | 0.58µM* | x
Cc1ccc(C)c(S(=O)(=O)N2CCN(C(=O)c3cc(-c4cccs4)nn3-c3ccccc3)CC2)c1 | u | -8 | u | x | u | 2
CCOC(=O)N1CCC(n2c(SCC(=O)N3CCC(C)CC3)nc3ccccc3c2=O)CC1 | u | u | 16µM* | 1% | u | -20
SMILES | ELG1 repair inh | IL1B secr inh | TDP1 cell CPT | TDP1 inh | TDP1 cell noCPT | Giardia killer
COC(=O)C[C@H]1C[C@@H]2c3cc(NS(=O)(=O)c4cccc(OC)c4)ccc3O[C@@H]2[C@@H](CO)O1 | x | -1 | u | x | u | x
CCc1ccc(NC(=S)NC2CC3CCCC(C2)N3Cc2cccs2)cc1 (centres undefined) | -5% | -90* | 18µM* | 4% | u | -14
COCc1oc2ccc(NS(=O)(=O)c3ccc(C)cc3)cc2c1C(=O)OC | x | x | 3.7µM* | x | 2.3µM* | x
O=C1NC(=O)C(CC(=O)N(Cc2cccs2)C2(C(=O)NC3CCCC3)CCCCC2)N1 (centres undefined) | -1% | -8 | -15% | -1% | u | 10
N#Cc1ccc(C(CC(=O)O)N2Cc3ccccc3C2=O)cc1 (centres undefined) | -2% | -7 | 1% | x | 1% | -14
CCCc1ccc2oc(C(=O)N(Cc3nccn3C)C(C)C)c(C)c2c1 | 0% | -7 | 5.2µM* | 6% | 2.1µM* | 19
Cc1ccc(S(=O)(=O)N2CCN(C(=O)c3ccc(S(=O)(=O)N4CCCC4)cc3)CC2)cc1 | u | -11 | -6% | 6% | 11% | -1
O=C(CSc1ncnc2nc[nH]c12)c1ccccc1 | u | -9 | -29% | 2% | u | -11
CCN(CC)c1ccc(NC(=O)c2cc(CN3CCCC3)on2)c(C)c1 | x | x | 16µM* | 8% | 13µM* | x
Cc1ccccc1C(=O)NC(CC(C)C)C(=O)N1CCN(c2ccccc2)CC1 (centres undefined) | -16% | 6 | -26% | -9% | u | 1
CC(C)Oc1ccc(CNC(=O)c2ccc3c(c2)N(C)C(=O)C2CCCCN32)cc1 (centres undefined) | x | x | u | 3% | u | x
Cc1ccc(Cn2c(C)c3cnn(CC(=O)O)c(=O)c3c2C)cc1 | x | x | -25% | 3% | 2% | x
Cc1ccc(CN(C)C(=O)C2CCC(=O)N(C3CCCCCC3)C2)cc1 (centres undefined) | 0% | -13 | 9% | 4% | -27% | 8
Cc1c(Cl)cccc1NC(=O)c1ccc2c(c1)CCCN2S(C)(=O)=O | x | x | -26% | 9% | -20% | x
N#CC1=C2N=C(N)c3ccccc3N2C2=C(C(=O)CCC2)C1c1ccc(Cl)cc1 (centres undefined) | -9% | -5 | 21µM* | 1% | 16µM* | 9
CCOc1ccccc1NC(=O)C(CC(C)C)NC(=O)C1CCC(C)CC1 (centres undefined) | 18% | 10 | 18µM* | 0% | u | 5
O=C(c1nc(-c2ccc(Cl)cc2)n2c1CCCCC2)N1CCN(c2ccccc2F)CC1 | x | x | u | 12% | 16µM* | x
